# From PubChem BioAssay (NCI)
# Values joined by “and” are separate entries in the source; they are usually repeats but may differ in a detail not shown here. Equal entries are not always repeated. About 79,000 compounds went through this panel and 15% of them were active in at least one assay; those are over-represented in the sample as a whole. A number with no mark means an inactive call. Active and inactive are the calls of the source. Rule as the data show it: active = growth inhibition above about 70%; inactive = the rest. Where a SMILES comes first, the peptide text is derived from it. [ ]: non-standard residue; d: D form. The star is where a group is joined. Cbz = O=C(OCc1ccccc1)*; Nva = CCC[CH](N)C(=O)O
# How the values were obtained:
# [1] = NCI Yeast Anticancer Drug Screen. Data for the rad50 strain (AID 155);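 also: 0% = growth of vehicle-only cultures of the same strain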; conditions: S. cerevisiae rad50 strain growth inhibition, hits give high values; at 50.0 µM unless noted
# Summary of the method: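 Yeast carrying a defined DNA repair defect were exposed to test compounds, and growth was compared with vehicle-treated controls to give percent inhibition.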
# [2] = NCI Yeast Anticancer Drug Screen. Data for the mec2-1 strain (AID 157); conditions: S. cerevisiae mec2-1 strain, hits give high values; at 50.0 µM unless noted
# Summary of the method: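 Readout is yeast growth inhibition, normalised to vehicle-treated controls, in the mec2-1 strain exposed to compound.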
# [3] = NCI Yeast Anticancer Drug Screen. Data for the sgs1 mgt1 strain (AID 161);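 also: 0% = growth of cultures given vehicle only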; conditions: S. cerevisiae sgs1 mgt1 strain, hits give high values; at 50.0 µM unless noted
# Summary of the method: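 Yeast cells carrying a defined DNA-repair defect were exposed to test compounds. Growth inhibition was measured relative to vehicle-treated controls.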
# [4] = NCI Yeast Anticancer Drug Screen. Data for the cln2 rad14 strain (AID 165);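 also: 0% = growth equal to vehicle treated cultures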; conditions: S. cerevisiae cln2 rad14 strain, hits give high values; at 50.0 µM unless noted
# Summary of the method: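 Relative to vehicle controls, growth inhibition of compound-treated cln2 rad14 yeast was recorded.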
# [5] = NCI Yeast Anticancer Drug Screen. Data for the bub3 strain (AID 167); conditions: S. cerevisiae bub3 mutant strain, hits give high values; at 50.0 µM unless noted
# Summary of the method: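 Compounds were applied to a genetically altered yeast strain carrying a cell-cycle control defect. Growth inhibition was scored against vehicle-treated controls.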
# [6] = NCI Yeast Anticancer Drug Screen. Data for the mlh1 rad18 strain (AID 175); conditions: S. cerevisiae mlh1 rad18 strain growth inhibition, hits give high values; at 50.0 µM unless noted
# Summary of the method: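 Test agents were incubated with a yeast strain of defined genotype (DNA damage repair defect). Inhibition of growth was derived by comparison with vehicle-exposed cultures.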
SMILES,growth inhibition [1],growth inhibition [2],growth inhibition [3],growth inhibition [4],growth inhibition [5],growth inhibition [6]
CCOC(=O)C(CC(C)C)NC(=O)c1ccc(C)c(OCc2ccccc2)c1[N+](=O)[O-] (centres undefined),17.9%,-8.75%,37.9%,0.6%,11.6%,-3.9%
CC1(C)CC[C@]2(C(=O)O)CC[C@]3(C)C(=CC[C@@H]4[C@@]5(C)CC[C@H](OC6OC(CO)C(O)C(O)C6O)C(C)(C)[C@@H]5CC[C@]43C)[C@@H]2C1 (some centres undefined),76.2% (active),74.8% (active),47.9%,74.2% (active),82.4% (active),54.4%
CCCC(NC(=O)OCc1ccccc1)C(=O)NC(CC(C)C)C(N)=O (centres undefined) (Cbz-[Nva]-Leu-NH2; configuration not given here),12.9%,2.35%,5%,22.2%,6.55%,5.15%
COc1cc2c(cc1OC)C(C(N)=O)NCC2 (centres undefined),10.2%,-35.8%,25.6%,12.2%,-7%,17.6%
Cc1cc(=O)oc2nn(CCO)c(C)c12,-35.3%,-17.6%,-10.1%,-41.9%,-10.6%,-13.7%
O=C1/C(=C\C=C\c2ccccc2)CCCC/C1=C\C=C\c1ccccc1,11.3%,-0.35%,-0.95%,5.95%,-1.4%,8.35%
C=C(COc1ccc(OC)cc1)C(C)(C)C,18.9%,13.3%,-17.4%,-14.4%,14.7%,-19.5%
O=[N+]([O-])C(C(Cl)=C(Cl)Cl)=C(N1CCOCC1)N1CCOCC1,-25.2%,-21.1%,-19.1%,-9.6%,5.1%,1.85%
C=CCOc1cc2c(cc1C(CC)c1ccc(OCc3ccccc3)cc1)OCO2 (centres undefined),31.9%,5.2%,-2.85%,13.9%,0.9%,-10.2%
N#CSC(C(=O)c1ccccc1)c1ccccc1 (centres undefined),94.2% (active),60.6%,91.2% (active),89% (active),95.2% (active),91.3% (active)
O=C(c1ccccc1)N1c2ccc([N+](=O)[O-])cc2Sc2cc([N+](=O)[O-])ccc21,16.7%,-3.45%,33.6%,8.35%,-10.7%,13.1%
O=C1OC(=O)C2=C1CCc1ccc3ccccc3c12,-29.8%,-22.1%,5.9%,-29.6%,5.75%,-5.2%
O=C1CCCc2[nH]ccc21,-14.7%,-1.2%,-9.25%,64.6%,14.8%,-4.55%
c1ccc2c(c1)nnn2C1CCCCO1 (centres undefined),-4.8%,-13.2%,-19.5%,-5.1%,-22.4%,-72.8%
CC1CC(=O)Nc2nc3ccccc3n21 (centres undefined),7.15%,6.65%,-25.2%,-44.9%,-21.8%,-28.8%
CC1(C)COC2(CCCCC2)OC1,12.8%,4.4%,-10.6%,-30.1%,-1.7%,8.95%
O=C(O)C1C2OC3C(OC(=O)C31)C2Br (centres undefined),-9.6% and 3.1%,6.75% and -15.9%,-8.9% and 2.25%,6.4% and -34.2%,-2.35% and 1.3%,-4.65% and 25.3%
O=C(NCCS)C(=O)NCCS,-1.55%,7.9%,3.65%,9.7%,-12.7%,-10.2%
NC(=O)c1ccc(-c2csc(=S)[nH]2)s1,-1.9%,-9.7%,-15.5%,-13.1%,-19.1%,-5.35%
COC1/C=C/OC2(C)Oc3c(C)c(O)c4c(c3C2=O)C(=O)C([N+](=O)[O-])=C(NC(=O)C(C)=C/C=C\C(C)C(O)C(C)C(O)C(C)C(OC(C)=O)C1C)C4=O (centres undefined),21.7%,10.4%,29.4%,19.6%,24.4%,29.6%

SMILES,growth inhibition [1],growth inhibition [2],growth inhibition [3],growth inhibition [4],growth inhibition [5],growth inhibition [6]
COc1cc(O)c(C/C=C/c2ccccc2)cc1O,49.6%,21.4%,27.6%,-12.3%,29.1%,64.9%
O=C(O)c1ccc([N+](=O)[O-])cc1Br,3.5%,-2.85%,-4.65%,-45%,-23.6%,6.2%
CO/N=C(/NC(=O)OC)c1ccccc1,10.8%,18.4%,-5%,-20.2%,14.4%,-15.3%
CCOC(=O)/C(=N/Nc1ccc(Cl)cc1)N1C(=S)C=C(C)NN(C)C1=S,-6.35%,-13.4%,-22.1%,-6.4%,-4.8%,8.15%
Cc1nc2cnc(=Nc3ccccc3)nc-2n(-c2ccccc2)c1C,-1.15%,-1.55%,-0.65%,56.9%,5.15%,-7.9%
CSc1nc(NC2OC(COC(C)=O)C(OC(C)=O)C(OC(C)=O)C2OC(C)=O)c(N=CC=Nc2c(NC3OC(COC(C)=O)C(OC(C)=O)C(OC(C)=O)C3OC(C)=O)nc(SC)[nH]c2=O)c(=O)[nH]1 (centres undefined),-13.8%,-17.7%,-13.8%,-17.7%,6.6%,5.75%
COc1cccc(/C=C/c2cnc3ccccc3n2)c1OC,-1.25%,13.8%,-10.2%,10.7%,-6.7%,-52.1%
O=C(CSc1n[nH]c(=S)c2nc[nH]c12)c1ccc(Br)cc1,11.7%,-0.2%,21.6%,33.1%,-0.4%,-8.65%
COc1ccc(NC(=O)CC/C(CC(=O)c2ccco2)=N/NC(=O)C(N)=O)cc1,-4%,-10.4%,-15.8%,-7.15%,-14.1%,-18.1%
N.N.N.N.O=C([O-])O.O=C([O-])[O-].[Co+3],2.15%,3.4%,12.1%,26.9%,24.2%,8.95%
Cc1c(Cl)cc(Cl)c2c1C(=O)CC(C)O2 (centres undefined),20.4%,7.4%,-0.4%,-17.2%,-14.5%,18.8%
CCOc1ccc(N=Nc2c(-c3ccccc3)nn(C(=O)CC(=O)Nc3ccccc3Cl)c2-c2ccccc2)cc1,20.6%,-8.2%,34.6%,3.5%,31%,18.7%
C=C(Br)CN(C#N)CC(=C)Br,-24.4%,-18.1%,13.8%,-4.25%,-10.5%,-56.9%
CCN1c2ccccc2CC(CCCN(C)C)(C(N)=O)c2ccccc21 (centres undefined),3.8%,12.3%,18.2%,9.45%,-1.85%,-8.25%
Cc1ccc(OCC(=O)N2N=C(c3ccccc3)CC2(O)c2ccccc2)cc1 (centres undefined),-7.6%,-41.9%,-30.6%,-15.6%,0%,-24.2%
O=C(O)C(F)(F)C(F)(F)C(F)(F)F,5.95%,-2.3%,-6.75%,14.6%,1.15%,3.25%
OCC1OCOC(CO)(CO)C1O (centres undefined),1.15%,0.05%,8.1%,-44.3%,21.7%,3.75%
CCOc1ccc(/C=C(\C(=O)c2ccccc2)S(=O)(=O)c2ccc(OC)cc2)cc1OC,17.9%,45.5%,1.2%,5.8%,29.6%,57%
CC(C)(CO)N=Cc1ccccc1O,-0.25%,-1.6%,-14.2%,-3.8%,-13.3%,6.35%
